# Measurements from PubChem BioAssay (NCATS).
# Results filed as inconclusive are left out. A call without a number means that no potency is given here. The source made the active and inactive calls. The call rests on the fitted dose curve; in most records, active means well fitted curve in the direction sought with a large enough effect; inconclusive means small, poorly fitted or top-dose-only effect, or another doubt; inactive means no such curve, though single readings can be large; an effect the other way counts as inactive or inconclusive.
# Experiments:
# [1] = qHTS assay for measurement of the activity of small molecule inhibitors on Zika virus induced Caspase-3 activity in human astrocytoma cells (AID 1224859); conditions: SNB-19 ZIKV-induced caspase-3/7, luminescence, 6 h; series mostly up to 45.7 µM
# How it was run: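 Compound added 1 h pre-infection; ZIKV 2 FFU/cell on SNB-19 cells, 6 h, 37 C/5% CO2. Caspase-Glo 3/7 luminescence; values as % inhibition of ZIKV-induced caspase activity.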
# [2] = qHTS Screen of the MIPE 4.0 Collection Against Ewings Sarcoma (EW8) (AID 1259255); conditions: EW8 Ewing sarcoma viability, CellTiter-Glo, 48 h; series mostly up to 45.8 µM; further: nearly all actives have a fitted effect of over 35% in size; further: potency means the concentration at half of the fitted maximal effect
# How it was run: (§1)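 Viability screen: 48 h incubation at 37C, 95% humidity, 5% CO2 with serially titrated compound, followed by CellTiter-Glo readout.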
# [3] = qHTS Screen of the MIPE 4.0 Collection Against Ewings Sarcoma (TC32) (AID 1259256); conditions: TC32 Ewing sarcoma viability, CellTiter-Glo, 48 h; series mostly up to 45.8 µM; further: nearly all actives have a fitted effect of over 45% in size; further: potency means the concentration at half of the fitted maximal effect
# How it was run: as §1
# [4] = Identifying Small Molecule Inhibitors of Pancreatic Cancer Stem Cells (A2780, Spheroid) (AID 1259357); conditions: Potency: A2780 spheroid viability; series mostly up to 46.1 µM;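 further: compound exposure lasted 48 h before the ATP luminescence read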; further: potency means the concentration at half of the fitted maximal effect
# How it was run: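 Pre-formed 14-day tumor spheroids or adherent cells dosed and incubated 48 h, 37C, 5% CO2. Viability assessed by CellTiter-Glo.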
# [5] = Identifying Small Molecule Inhibitors of Pancreatic Cancer Stem Cells (SN12C, Adherent) (AID 1259358); conditions: viability/growth inhibition; series mostly up to 46.1 µM;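 further: cell survival measured after 48 h of compound exposure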; further: potency means the concentration at half of the fitted maximal effect
# How it was run: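 Monolayer and spheroid cultures are compared. Spheroids form over 14 days in stem cell medium on hydrogel-coated low-attachment plates, then are exposed to compound for 48 h before CellTiter-Glo luminescence.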
# [6] = qHTS Screen of the MIPE 4.0 Collection Against Ewings Sarcoma (TC71) (AID 1259253); conditions: TC71 Ewing sarcoma viability, CellTiter-Glo, 48 h; series mostly up to 45.8 µM; further: nearly all actives have a fitted effect of over 40% in size; further: potency means the concentration at half of the fitted maximal effect
# How it was run: as §1
# [7] = qHTS Screen of the MIPE 4.0 Collection Against Ewings Sarcoma (RDES) (AID 1259252); conditions: RD-ES Ewing sarcoma viability, CellTiter-Glo, 48 h; series mostly up to 45.8 µM; further: nearly all actives have a fitted effect of over 35% in size; further: potency means the concentration at half of the fitted maximal effect
# How it was run: as §1
# [8] = qHTS assay to identify small molecule inhibitors of chordoma cells - UCH-1 (AID 1259355); conditions: UCH-1 chordoma viability, CellTiter-Glo, 48 h, combination, with auranofin plus four topoisomerase inhibitors; series mostly up to 46.1 µM; further: nearly all actives have a fitted effect of over 55% in size
# How it was run: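 Cells (800/well) were seeded and left overnight at 37 C, 5% CO2, then treated with drugs at 15 concentrations plus a combination mix of auranofin, camptothecin, doxorubicin, rubitecan and topotecan. Viability after 48hr was read by CellTiter-Glo luminescence.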
# [9] = qHTS assay to identify small molecule inhibitors of chordoma cells - UCH-2 (AID 1259356); conditions: UCH-2 chordoma viability, CellTiter-Glo ATP luminescence, 48 h; series mostly up to 46.1 µM
# [10] = Identifying Small Molecule Inhibitors of Pancreatic Cancer Stem Cells (Panc1, Spheroid) (AID 1259359); conditions: Panc1 spheroid cancer stem cell viability; series mostly up to 46.1 µM;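 further: potency means the concentration at half of the fitted maximal effect; compound exposure lasted 48 h before reading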
# How it was run: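 Luminescent ATP readout (CellTiter-Glo) quantifies surviving cells after a 48 h drug incubation. Normalization uses DMSO wells as no inhibition and media-only wells as full inhibition; bortezomib served as positive control.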
structure (smiles),measurement,setting,value
CN[C@@H](C)C(=O)N[C@H]1CCCC[C@H]2CC[C@@H](C(=O)N[C@@H](c3ccccc3)c3cn(CCCCc4ccc(CCCCn5cc([C@@H](NC(=O)[C@@H]6CC[C@@H]7CCCC[C@H](NC(=O)[C@H](C)NC)C(=O)N76)c6ccccc6)nn5)cc4)nn3)N2C1=O,Potency,[1],inactive
same,Potency,[2],26.4 µM (active)
same,Potency,[3],18.7 µM (active)
same,Potency,[4],inactive
same,Potency,[5],inactive
CC1(C)Cc2c(-c3ccccc3)c(-c3ccc(Cl)cc3)c(CC(=O)O)n2C1,Potency,[1],inactive
same,Potency,[6],16.6 µM (active)
same,Potency,[5],inactive
Cc1ccccc1C(C(=O)NC1CCCC1)N(C(=O)Cn1cnc2ccccc21)c1cccc(F)c1 (configuration not stated),Potency,[1],inactive
same,Potency,[5],inactive
OCCn1cc(-c2cnc3nnn(Cc4ccc5ncccc5c4)c3n2)cn1,Potency,[1],inactive
same,Potency,[6],inactive
same,Potency,[3],inactive
same,Potency,[5],inactive
O=c1ncn2nc(Sc3ccc(F)cc3F)ccc2c1-c1c(Cl)cccc1Cl,Potency,[1],inactive
same,Potency,[3],inactive
same,Potency,[4],14.8 µM (active)
CCOc1ccc(Cc2cc([C@@H]3O[C@H](CO)[C@@H](O)[C@H](O)[C@@H]3O)ccc2Cl)cc1,Potency,[1],inactive
same,Potency,[4],inactive
CN(C)c1ccc(C2Nc3ccc4ccccc4c3C3=C2C(=O)CC(C)(C)C3)cc1Br (configuration not stated),Potency,[1],inactive
same,Potency,[2],inactive
same,Potency,[3],16.6 µM (active)
same,Potency,[5],inactive
NS(=O)(=O)c1cc2c(cc1Cl)NC=NS2(=O)=O,Potency,[7],inactive
same,Potency,[6],inactive
same,Potency,[2],inactive
same,Potency,[3],inactive
same,Potency,[8],inactive
same,outcome,[9],inactive
OC(CCN1CCCCC1)(c1ccccc1)C1CC2C=CC1C2 (configuration not stated),Potency,[7],inactive
same,Potency,[6],inactive
same,Potency,[2],inactive
same,Potency,[3],inactive
same,Potency,[8],inactive
same,outcome,[9],inactive
NC(=O)c1ccc(-c2nc(-c3ccc4c(c3)OCCO4)c(-c3ccccn3)[nH]2)cc1,Potency,[1],inactive
same,Potency,[6],23.5 µM (active)
same,Potency,[5],inactive
COc1ccc(-c2c(-c3ccc(O)cc3O)n[nH]c2C)cc1,Potency,[1],inactive
same,Potency,[3],inactive
same,Potency,[4],inactive
same,Potency,[5],inactive
CCCCCCCc1ccc(CCc2cccc(O)c2C(=O)O)cc1,Potency,[1],inactive
same,Potency,[6],16.6 µM (active)
same,Potency,[4],inactive
same,Potency,[5],inactive
C[C@@H]1CN(Cc2ccc(F)cc2)[C@@H](C)CN1C(=O)c1cc2c(C(=O)C(=O)N(C)C)cn(C)c2cc1Cl,Potency,[1],inactive
same,Potency,[2],23.5 µM (active)
CCC(C)N(C)C(=O)c1cc2ccccc2c(-c2ccccc2Cl)n1 (configuration not stated),Potency,[1],inactive
same,Potency,[6],23.5 µM (active)
same,Potency,[5],inactive
CC(C)C[C@H](NC(=O)[C@@H](O)[C@H](N)Cc1ccccc1)C(=O)O,Potency,[6],26.4 µM (active)
same,Potency,[3],23.5 µM (active)
Clc1ccc(Nc2nnc(Cc3ccncc3)c3ccccc23)cc1,Potency,[7],2.96 µM (active)
same,Potency,[6],20.9 µM (active)
same,Potency,[3],26.4 µM (active)
same,Potency,[8],inactive
same,outcome,[9],inactive
CCC(=O)N[C@H]1CC[C@H](C(=O)N(C)c2ccc(-c3nc4ccccc4o3)cc2)C1,Potency,[6],2.35 µM (active)
same,Potency,[4],14.8 µM (active)
same,Potency,[10],3.72 µM (active)
CC(C)(C)OC(=O)CN(Cc1ccc(Cl)cc1)Cc1ccc([N+](=O)[O-])s1,Potency,[7],inactive
same,Potency,[6],2.35 µM (active)
same,Potency,[10],7.43 µM (active)
CCN(CCCO)CCCOc1ccc2c(Nc3cc(CC(=O)Nc4cccc(F)c4)[nH]n3)ncnc2c1,Potency,[5],inactive
Oc1cccc(-c2nc(N3CCOCC3)c3oc4ncccc4c3n2)c1,Potency,[6],0.152 µM (active)
same,Potency,[2],0.429 µM (active)
same,Potency,[3],0.0762 µM (active)
same,Potency,[4],0.833 µM (active)
COc1ccc(-c2ccc3c(N4CCOC[C@H]4C)nc(N4CCOC[C@H]4C)nc3n2)cc1CO,Potency,[6],0.0332 µM (active)
same,Potency,[2],0.0264 µM (active)
same,Potency,[3],0.0264 µM (active)
same,Potency,[4],0.0187 µM (active)
same,Potency,[5],0.0148 µM (active)
O=C(OCC#CCSc1nnc(-c2ccc3ccccc3c2)o1)c1cc2ccccc2s1,Potency,[5],inactive
Cc1cc(-c2ccc(CC(=O)Nc3ccc(-c4cccnc4)cc3)cc2)ccn1,Potency,[7],20.9 µM (active)
same,Potency,[6],16.6 µM (active)
same,Potency,[5],inactive
Cc1cc(Nc2nc(N[C@@H](C)c3ncc(F)cn3)ncc2Cl)n[nH]1,Potency,[7],6.62 µM (active)
same,Potency,[6],10.5 µM (active)
same,Potency,[3],16.6 µM (active)
same,Potency,[5],inactive
C[C@H](NC(=O)Cc1cc(F)cc(F)c1)C(=O)N[C@@H]1C(=O)N(C)c2ccccc2-c2ccccc21,Potency,[7],8.33 µM (active)
same,Potency,[6],10.5 µM (active)
same,Potency,[3],11.8 µM (active)
same,Potency,[5],inactive
O=S(=O)(N=Cc1c(O)ccc2ccccc12)c1cccs1,Potency,[7],0.105 µM (active)
same,Potency,[6],1.66 µM (active)
same,Potency,[3],0.372 µM (active)
same,Potency,[5],inactive
Cc1cnc(Nc2ccc(OCCN3CCCC3)cc2)nc1Nc1cccc(S(=O)(=O)NC(C)(C)C)c1,Potency,[6],inactive
same,Potency,[2],inactive
